# From ChEMBL document CHEMBL2218924, “A broad activity screen in support of a chemogenomic map for kinase signalling research and drug discovery” (Biochem J, 2013)
# What was measured:
# [1] = target: Ephrin type-A receptor 4 (Homo sapiens) (UniProt P54764); conditions: at 1 µM
# [2] = target: Ephrin type-A receptor 4 (Homo sapiens) (UniProt P54764); conditions: at 10 µM
# [3] = target: Ephrin type-A receptor 5 (Homo sapiens) (UniProt P54756); conditions: at 1 µM
# [4] = target: Ephrin type-A receptor 5 (Homo sapiens) (UniProt P54756); conditions: at 10 µM
# [5] = target: Ephrin type-A receptor 7 (Homo sapiens) (UniProt Q15375); conditions: at 10 µM
# [6] = target: T1, Ephrin type-B receptor 1 (Homo sapiens) (UniProt P54762); conditions: at 1 µM
# T1 sequence (whole entry): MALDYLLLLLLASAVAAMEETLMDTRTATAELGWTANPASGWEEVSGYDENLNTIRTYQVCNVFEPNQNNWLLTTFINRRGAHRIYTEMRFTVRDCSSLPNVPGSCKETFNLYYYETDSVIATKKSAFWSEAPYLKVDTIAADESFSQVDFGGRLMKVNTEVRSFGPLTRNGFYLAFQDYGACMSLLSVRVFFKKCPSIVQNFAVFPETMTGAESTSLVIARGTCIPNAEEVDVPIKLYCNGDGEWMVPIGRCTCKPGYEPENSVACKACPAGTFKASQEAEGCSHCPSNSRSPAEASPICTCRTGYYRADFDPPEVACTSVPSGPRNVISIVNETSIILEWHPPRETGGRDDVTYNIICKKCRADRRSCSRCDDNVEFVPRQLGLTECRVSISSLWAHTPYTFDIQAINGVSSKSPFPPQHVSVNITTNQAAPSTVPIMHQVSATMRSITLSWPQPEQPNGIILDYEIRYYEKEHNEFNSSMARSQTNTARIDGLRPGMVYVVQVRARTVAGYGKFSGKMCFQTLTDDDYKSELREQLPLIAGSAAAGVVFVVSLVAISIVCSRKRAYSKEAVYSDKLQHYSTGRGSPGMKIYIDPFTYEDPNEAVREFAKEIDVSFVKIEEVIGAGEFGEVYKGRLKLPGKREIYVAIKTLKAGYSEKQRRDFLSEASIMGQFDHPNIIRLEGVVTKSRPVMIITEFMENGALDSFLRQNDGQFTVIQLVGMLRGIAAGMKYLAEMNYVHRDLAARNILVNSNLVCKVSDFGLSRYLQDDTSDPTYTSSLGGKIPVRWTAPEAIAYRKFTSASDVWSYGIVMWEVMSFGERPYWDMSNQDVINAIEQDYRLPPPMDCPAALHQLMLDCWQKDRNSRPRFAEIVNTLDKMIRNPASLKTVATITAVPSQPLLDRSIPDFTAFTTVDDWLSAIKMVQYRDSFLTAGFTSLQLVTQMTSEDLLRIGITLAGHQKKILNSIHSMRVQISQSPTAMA
# [7] = target: T1, Ephrin type-B receptor 1 (Homo sapiens); conditions: at 10 µM
# [8] = target: T2, Ephrin type-B receptor 2 (Homo sapiens) (UniProt P29323); conditions: at 1 µM
# T2 sequence (whole entry): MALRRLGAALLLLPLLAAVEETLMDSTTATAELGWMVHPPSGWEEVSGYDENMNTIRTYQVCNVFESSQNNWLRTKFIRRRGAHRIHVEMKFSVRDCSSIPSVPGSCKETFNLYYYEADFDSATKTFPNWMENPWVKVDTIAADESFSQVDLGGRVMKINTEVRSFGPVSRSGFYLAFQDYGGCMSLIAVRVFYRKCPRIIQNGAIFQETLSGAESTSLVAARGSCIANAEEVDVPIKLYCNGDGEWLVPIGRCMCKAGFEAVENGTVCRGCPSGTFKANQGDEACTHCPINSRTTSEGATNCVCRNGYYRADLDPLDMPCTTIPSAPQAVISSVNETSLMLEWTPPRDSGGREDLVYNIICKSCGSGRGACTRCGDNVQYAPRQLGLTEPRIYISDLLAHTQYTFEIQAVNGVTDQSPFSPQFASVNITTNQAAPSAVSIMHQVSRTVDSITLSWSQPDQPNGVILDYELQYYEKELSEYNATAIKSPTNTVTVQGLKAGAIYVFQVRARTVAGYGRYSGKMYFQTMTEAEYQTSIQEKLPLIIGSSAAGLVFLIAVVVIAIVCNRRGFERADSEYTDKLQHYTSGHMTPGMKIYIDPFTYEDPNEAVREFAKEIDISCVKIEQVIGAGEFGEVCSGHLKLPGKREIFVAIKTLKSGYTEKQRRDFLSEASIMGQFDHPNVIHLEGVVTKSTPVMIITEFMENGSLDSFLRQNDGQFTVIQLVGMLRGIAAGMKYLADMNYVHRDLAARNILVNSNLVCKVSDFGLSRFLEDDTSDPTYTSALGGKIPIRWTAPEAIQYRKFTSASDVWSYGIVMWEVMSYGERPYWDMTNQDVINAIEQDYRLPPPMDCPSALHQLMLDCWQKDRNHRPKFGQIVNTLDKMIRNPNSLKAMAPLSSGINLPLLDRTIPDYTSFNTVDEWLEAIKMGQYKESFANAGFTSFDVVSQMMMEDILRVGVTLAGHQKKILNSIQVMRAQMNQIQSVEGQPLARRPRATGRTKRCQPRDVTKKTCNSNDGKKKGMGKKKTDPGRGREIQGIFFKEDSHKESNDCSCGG
# [9] = target: T2, Ephrin type-B receptor 2 (Homo sapiens); conditions: at 10 µM
# [10] = target: T3, Ephrin type-B receptor 3 (Homo sapiens) (UniProt P54753); conditions: at 1 µM
# T3 sequence (whole entry): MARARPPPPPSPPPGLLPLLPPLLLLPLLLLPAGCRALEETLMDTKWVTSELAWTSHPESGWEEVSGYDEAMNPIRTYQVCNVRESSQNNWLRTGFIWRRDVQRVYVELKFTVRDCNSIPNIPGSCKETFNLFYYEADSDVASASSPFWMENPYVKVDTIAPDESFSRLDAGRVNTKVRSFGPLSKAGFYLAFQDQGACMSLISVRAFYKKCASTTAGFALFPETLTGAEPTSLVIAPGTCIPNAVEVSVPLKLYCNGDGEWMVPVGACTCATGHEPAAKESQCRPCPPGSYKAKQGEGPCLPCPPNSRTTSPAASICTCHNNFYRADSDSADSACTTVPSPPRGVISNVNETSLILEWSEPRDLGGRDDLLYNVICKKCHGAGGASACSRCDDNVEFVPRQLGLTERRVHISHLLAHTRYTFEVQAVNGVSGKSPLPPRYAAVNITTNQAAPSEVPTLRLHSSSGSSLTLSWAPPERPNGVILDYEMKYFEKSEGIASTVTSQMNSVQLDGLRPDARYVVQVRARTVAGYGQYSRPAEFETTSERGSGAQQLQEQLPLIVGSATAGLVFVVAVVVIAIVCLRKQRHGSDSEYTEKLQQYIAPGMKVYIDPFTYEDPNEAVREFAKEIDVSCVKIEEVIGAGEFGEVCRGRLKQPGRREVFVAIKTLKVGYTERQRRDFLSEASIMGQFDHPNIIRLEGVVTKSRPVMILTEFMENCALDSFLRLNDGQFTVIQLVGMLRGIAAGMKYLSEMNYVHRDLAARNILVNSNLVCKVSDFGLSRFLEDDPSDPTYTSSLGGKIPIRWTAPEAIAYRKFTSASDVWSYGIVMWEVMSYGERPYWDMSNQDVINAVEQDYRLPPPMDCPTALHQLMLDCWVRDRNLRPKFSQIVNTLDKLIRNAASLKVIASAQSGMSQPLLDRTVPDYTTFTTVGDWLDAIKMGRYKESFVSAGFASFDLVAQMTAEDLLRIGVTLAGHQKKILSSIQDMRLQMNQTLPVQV
# [11] = target: T3, Ephrin type-B receptor 3 (Homo sapiens); conditions: at 10 µM
# [12] = target: T4, Ephrin type-B receptor 4 (Homo sapiens) (UniProt P54760); conditions: at 10 µM
# T4 sequence (whole entry): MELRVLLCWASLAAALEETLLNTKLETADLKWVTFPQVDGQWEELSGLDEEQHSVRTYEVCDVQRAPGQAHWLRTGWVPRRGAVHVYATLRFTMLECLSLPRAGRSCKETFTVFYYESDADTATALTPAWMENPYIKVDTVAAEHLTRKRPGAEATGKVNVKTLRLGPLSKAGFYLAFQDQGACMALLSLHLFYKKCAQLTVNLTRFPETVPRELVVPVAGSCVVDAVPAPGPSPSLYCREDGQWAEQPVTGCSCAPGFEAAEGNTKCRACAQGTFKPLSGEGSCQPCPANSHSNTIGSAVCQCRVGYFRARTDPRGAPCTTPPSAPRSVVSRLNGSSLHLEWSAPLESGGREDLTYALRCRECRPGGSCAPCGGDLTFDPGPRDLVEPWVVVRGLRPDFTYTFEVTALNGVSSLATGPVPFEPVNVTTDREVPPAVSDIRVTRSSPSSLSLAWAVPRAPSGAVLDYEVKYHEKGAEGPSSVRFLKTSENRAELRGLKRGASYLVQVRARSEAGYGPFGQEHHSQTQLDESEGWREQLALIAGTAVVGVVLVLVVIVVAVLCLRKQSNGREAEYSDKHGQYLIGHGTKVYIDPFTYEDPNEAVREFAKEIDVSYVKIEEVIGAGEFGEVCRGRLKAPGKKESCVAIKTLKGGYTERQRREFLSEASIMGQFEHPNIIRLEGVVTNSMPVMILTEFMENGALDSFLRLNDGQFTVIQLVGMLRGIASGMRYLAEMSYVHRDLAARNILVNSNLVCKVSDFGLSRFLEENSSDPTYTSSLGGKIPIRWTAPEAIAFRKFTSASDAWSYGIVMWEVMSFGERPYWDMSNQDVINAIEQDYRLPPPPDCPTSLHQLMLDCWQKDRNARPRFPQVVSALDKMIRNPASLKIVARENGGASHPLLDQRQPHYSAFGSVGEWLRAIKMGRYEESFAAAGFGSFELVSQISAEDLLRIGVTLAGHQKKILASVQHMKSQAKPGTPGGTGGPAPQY
# [13] = target: Receptor tyrosine-protein kinase erbB-4 (Homo sapiens) (UniProt Q15303); conditions: at 1 µM
# [14] = target: Receptor tyrosine-protein kinase erbB-4 (Homo sapiens) (UniProt Q15303); conditions: at 10 µM
# [15] = target: T5, Ephrin type-A receptor 3 (Homo sapiens) (UniProt P29320); conditions: at 10 µM
# T5 sequence (whole entry): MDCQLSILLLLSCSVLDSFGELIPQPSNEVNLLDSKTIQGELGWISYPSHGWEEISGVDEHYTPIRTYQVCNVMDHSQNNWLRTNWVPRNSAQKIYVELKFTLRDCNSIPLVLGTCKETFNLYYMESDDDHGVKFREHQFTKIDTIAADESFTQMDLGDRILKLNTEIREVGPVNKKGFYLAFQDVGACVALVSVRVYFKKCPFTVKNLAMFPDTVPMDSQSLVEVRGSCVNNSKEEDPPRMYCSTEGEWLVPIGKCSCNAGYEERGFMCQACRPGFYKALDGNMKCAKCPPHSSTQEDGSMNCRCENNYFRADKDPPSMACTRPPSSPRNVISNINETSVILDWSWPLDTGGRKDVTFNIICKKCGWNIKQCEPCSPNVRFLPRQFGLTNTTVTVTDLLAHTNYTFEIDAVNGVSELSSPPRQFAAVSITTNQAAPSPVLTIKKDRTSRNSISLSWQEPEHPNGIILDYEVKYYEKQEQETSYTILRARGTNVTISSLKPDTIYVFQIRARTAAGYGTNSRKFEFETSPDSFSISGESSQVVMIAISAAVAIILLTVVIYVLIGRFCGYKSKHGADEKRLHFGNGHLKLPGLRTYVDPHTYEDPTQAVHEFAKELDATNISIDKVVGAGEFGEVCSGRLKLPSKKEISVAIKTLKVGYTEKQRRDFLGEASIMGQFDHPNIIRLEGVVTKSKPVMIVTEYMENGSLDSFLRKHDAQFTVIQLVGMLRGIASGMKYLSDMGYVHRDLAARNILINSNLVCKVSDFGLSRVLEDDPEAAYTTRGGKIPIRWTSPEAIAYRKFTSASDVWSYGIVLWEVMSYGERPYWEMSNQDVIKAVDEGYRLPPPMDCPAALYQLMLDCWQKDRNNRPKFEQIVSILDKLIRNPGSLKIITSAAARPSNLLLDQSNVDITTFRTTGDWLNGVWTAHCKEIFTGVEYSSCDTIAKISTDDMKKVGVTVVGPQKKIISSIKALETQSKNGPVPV
# [16] = target: T6, Ephrin type-A receptor 8 (Homo sapiens) (UniProt P29322); conditions: at 1 µM
# T6 sequence (whole entry): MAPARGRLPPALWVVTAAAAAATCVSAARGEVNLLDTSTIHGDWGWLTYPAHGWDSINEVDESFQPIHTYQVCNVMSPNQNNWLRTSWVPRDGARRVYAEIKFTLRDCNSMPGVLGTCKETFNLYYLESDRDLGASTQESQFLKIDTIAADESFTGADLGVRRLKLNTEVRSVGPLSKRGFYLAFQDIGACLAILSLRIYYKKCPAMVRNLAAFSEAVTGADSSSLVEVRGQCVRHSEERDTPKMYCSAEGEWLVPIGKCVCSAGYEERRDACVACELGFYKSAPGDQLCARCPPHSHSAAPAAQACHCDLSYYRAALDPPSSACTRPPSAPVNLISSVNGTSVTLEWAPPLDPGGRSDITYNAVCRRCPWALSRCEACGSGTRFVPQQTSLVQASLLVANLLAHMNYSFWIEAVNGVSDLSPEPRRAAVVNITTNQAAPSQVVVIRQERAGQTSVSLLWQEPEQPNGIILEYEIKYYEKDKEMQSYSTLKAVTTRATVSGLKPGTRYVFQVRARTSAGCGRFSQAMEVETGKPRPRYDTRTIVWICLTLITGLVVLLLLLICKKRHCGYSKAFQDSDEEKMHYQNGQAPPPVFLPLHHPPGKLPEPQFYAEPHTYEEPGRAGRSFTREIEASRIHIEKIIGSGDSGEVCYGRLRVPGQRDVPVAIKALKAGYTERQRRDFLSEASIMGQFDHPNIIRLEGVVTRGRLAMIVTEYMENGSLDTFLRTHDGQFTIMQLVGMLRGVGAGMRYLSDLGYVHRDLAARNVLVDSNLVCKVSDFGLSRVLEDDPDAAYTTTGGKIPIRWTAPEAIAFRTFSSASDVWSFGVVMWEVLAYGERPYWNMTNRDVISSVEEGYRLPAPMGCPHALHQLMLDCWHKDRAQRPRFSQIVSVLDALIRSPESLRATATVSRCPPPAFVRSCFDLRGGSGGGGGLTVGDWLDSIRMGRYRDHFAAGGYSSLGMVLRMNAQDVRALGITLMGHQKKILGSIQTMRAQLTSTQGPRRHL
# [17] = target: T6, Ephrin type-A receptor 8 (Homo sapiens); conditions: at 10 µM
# [18] = target: Focal adhesion kinase 1 (Homo sapiens) (UniProt Q05397); conditions: at 1 µM
# Focal adhesion kinase 1 (Homo sapiens), sequence (Q05397 2-1052 limits assumed): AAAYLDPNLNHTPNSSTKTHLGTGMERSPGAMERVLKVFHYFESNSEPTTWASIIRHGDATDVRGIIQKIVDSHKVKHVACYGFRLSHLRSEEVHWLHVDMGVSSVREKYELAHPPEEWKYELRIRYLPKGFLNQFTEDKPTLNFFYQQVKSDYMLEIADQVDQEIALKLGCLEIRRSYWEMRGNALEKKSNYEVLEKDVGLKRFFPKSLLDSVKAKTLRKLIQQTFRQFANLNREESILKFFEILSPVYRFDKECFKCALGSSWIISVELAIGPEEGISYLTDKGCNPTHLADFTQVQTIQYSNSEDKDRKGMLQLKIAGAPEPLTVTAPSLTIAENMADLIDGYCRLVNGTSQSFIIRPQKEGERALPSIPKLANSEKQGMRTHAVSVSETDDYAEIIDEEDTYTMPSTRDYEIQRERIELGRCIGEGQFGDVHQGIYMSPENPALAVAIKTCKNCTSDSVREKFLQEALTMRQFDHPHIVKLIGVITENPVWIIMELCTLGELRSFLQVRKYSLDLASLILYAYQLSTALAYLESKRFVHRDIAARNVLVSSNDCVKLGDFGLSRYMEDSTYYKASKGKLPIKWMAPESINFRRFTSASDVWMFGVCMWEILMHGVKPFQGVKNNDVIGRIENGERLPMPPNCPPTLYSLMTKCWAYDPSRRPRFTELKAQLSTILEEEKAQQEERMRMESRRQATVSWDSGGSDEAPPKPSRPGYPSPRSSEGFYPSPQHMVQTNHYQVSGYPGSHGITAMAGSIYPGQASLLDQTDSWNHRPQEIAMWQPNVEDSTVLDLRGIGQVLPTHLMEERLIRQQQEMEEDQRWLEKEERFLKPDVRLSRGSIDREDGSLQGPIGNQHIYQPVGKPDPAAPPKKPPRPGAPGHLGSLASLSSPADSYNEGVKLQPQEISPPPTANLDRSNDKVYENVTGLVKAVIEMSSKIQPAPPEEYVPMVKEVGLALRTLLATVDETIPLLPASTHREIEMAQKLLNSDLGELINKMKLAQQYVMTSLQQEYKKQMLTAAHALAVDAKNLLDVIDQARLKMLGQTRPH
# Receptor tyrosine-protein kinase erbB-4 (Homo sapiens), sequence (Q15303 whole entry): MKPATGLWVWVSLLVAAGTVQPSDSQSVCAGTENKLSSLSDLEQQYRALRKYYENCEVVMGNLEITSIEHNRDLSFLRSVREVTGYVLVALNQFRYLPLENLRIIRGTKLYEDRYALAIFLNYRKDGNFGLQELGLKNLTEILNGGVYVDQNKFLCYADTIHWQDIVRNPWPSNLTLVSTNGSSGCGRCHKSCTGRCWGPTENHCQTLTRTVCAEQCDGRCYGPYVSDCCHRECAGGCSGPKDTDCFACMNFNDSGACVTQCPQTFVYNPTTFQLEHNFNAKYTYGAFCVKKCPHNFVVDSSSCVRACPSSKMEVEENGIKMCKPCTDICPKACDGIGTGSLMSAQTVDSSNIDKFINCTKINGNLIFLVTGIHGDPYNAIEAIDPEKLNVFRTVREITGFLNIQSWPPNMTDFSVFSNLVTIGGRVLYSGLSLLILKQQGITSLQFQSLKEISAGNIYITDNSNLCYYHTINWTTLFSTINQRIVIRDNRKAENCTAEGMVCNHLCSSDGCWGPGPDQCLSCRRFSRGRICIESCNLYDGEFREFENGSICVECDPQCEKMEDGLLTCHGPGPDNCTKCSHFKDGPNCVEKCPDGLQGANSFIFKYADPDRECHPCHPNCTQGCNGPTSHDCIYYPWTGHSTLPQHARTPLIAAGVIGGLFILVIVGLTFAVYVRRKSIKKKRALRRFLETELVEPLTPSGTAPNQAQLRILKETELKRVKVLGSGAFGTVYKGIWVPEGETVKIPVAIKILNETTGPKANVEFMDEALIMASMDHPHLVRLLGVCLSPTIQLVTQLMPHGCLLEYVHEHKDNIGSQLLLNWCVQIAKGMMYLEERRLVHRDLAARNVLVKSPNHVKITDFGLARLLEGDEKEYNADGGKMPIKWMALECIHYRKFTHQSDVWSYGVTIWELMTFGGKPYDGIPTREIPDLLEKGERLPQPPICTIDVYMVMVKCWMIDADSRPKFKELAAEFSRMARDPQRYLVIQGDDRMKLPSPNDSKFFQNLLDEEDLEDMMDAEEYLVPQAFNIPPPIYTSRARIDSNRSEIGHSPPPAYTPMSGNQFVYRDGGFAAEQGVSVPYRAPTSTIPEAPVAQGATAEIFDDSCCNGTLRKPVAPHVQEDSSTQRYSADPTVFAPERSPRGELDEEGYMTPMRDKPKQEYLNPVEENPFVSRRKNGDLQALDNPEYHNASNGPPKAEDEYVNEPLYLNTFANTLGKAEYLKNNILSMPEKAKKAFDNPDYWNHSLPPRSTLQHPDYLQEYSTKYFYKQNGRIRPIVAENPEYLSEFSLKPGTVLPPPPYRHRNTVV
# Ephrin type-A receptor 4 (Homo sapiens), sequence (P54764 whole entry): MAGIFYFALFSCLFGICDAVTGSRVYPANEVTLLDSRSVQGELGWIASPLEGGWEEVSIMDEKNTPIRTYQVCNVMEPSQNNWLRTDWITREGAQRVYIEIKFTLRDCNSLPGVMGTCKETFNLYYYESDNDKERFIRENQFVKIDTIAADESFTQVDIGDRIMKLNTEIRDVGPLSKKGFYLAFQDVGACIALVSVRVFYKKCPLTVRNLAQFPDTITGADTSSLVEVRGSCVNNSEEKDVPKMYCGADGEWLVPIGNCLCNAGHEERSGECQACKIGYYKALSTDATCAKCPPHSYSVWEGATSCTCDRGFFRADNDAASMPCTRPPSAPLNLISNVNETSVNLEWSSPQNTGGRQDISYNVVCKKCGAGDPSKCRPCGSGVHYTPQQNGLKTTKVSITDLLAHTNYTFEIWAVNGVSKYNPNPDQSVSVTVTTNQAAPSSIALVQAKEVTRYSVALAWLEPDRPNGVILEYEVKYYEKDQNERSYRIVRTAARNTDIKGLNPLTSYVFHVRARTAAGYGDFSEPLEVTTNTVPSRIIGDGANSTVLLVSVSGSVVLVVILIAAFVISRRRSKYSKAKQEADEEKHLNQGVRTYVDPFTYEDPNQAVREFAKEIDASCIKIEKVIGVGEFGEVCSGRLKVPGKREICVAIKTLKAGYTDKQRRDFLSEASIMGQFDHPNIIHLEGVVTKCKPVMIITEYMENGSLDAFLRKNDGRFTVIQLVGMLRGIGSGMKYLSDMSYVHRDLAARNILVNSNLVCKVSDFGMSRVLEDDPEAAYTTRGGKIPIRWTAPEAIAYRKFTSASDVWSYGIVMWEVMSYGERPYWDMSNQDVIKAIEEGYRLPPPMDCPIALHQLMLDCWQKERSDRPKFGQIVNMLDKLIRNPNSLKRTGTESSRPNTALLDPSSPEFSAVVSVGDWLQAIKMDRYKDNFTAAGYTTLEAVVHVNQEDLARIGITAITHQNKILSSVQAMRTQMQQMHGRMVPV
# Ephrin type-A receptor 5 (Homo sapiens), sequence (P54756 whole entry): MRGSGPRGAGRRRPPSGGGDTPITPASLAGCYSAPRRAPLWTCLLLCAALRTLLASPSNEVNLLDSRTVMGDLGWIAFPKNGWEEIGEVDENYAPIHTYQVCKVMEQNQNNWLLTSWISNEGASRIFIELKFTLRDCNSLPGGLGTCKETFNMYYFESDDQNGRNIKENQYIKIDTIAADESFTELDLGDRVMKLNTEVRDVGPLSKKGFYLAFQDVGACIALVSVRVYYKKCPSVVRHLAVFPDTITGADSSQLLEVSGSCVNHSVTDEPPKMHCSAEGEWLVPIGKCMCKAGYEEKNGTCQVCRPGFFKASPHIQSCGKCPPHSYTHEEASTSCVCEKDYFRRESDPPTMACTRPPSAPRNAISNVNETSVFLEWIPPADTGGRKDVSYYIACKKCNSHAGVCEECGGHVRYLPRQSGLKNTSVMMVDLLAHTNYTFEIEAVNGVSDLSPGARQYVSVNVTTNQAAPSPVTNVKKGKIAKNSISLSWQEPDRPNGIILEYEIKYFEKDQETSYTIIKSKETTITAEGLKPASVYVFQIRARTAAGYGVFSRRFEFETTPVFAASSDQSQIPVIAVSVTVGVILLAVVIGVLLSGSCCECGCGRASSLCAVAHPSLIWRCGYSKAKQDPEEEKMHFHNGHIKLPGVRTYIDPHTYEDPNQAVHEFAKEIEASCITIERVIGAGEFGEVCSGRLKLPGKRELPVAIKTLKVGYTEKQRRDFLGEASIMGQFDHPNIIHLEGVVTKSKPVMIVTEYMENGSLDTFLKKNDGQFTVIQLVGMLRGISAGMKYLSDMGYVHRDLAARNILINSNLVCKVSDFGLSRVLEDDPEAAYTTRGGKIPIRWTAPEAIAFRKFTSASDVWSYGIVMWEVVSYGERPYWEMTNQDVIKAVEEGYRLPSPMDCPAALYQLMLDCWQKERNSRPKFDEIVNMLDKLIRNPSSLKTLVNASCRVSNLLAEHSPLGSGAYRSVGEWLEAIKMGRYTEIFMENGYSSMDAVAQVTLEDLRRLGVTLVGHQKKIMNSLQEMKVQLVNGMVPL
Structure (SMILES),residual activity [1],residual activity [2],residual activity [3],residual activity [4],residual activity [5],residual activity [6],residual activity [7],residual activity [8],residual activity [9],residual activity [10],residual activity [11],residual activity [12],residual activity [13],residual activity [14],residual activity [15],residual activity [16],residual activity [17],residual activity [18]
COc1ccc(CNC(=O)Nc2ncc([N+](=O)[O-])s2)cc1,100%,102%,114%,102%,80%,111%,80%,105%,117%,117% (inactive),105%,78%,43%,33%,,,,
CC(C)(C)c1nc2c3ccc(F)cc3c3c(=O)[nH]ccc3c2[nH]1,,,,,,,99%,,,,,,,,72%,103%,103%,51%
